Hits are enriched below; roughly 1.1% of the tested compounds scored in any of these assays.
FAS TE block – FAS thioesterase (human) inhibition. P49327. recombinant FAS-TE, OMFH fluorogenic substrate, fluorescence endpoint. inhibition, % at 15 µM. 360,000 compounds, 0.67% hits;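 active means compounds whose normalised, plate-corrected inhibition of enzyme fluorescence in the single-dose primary screen is 50% or more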;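 further: 0% = DMSO with enzyme and 100% = substrate without enzyme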
Target sequence (P49327 whole entry, looked up): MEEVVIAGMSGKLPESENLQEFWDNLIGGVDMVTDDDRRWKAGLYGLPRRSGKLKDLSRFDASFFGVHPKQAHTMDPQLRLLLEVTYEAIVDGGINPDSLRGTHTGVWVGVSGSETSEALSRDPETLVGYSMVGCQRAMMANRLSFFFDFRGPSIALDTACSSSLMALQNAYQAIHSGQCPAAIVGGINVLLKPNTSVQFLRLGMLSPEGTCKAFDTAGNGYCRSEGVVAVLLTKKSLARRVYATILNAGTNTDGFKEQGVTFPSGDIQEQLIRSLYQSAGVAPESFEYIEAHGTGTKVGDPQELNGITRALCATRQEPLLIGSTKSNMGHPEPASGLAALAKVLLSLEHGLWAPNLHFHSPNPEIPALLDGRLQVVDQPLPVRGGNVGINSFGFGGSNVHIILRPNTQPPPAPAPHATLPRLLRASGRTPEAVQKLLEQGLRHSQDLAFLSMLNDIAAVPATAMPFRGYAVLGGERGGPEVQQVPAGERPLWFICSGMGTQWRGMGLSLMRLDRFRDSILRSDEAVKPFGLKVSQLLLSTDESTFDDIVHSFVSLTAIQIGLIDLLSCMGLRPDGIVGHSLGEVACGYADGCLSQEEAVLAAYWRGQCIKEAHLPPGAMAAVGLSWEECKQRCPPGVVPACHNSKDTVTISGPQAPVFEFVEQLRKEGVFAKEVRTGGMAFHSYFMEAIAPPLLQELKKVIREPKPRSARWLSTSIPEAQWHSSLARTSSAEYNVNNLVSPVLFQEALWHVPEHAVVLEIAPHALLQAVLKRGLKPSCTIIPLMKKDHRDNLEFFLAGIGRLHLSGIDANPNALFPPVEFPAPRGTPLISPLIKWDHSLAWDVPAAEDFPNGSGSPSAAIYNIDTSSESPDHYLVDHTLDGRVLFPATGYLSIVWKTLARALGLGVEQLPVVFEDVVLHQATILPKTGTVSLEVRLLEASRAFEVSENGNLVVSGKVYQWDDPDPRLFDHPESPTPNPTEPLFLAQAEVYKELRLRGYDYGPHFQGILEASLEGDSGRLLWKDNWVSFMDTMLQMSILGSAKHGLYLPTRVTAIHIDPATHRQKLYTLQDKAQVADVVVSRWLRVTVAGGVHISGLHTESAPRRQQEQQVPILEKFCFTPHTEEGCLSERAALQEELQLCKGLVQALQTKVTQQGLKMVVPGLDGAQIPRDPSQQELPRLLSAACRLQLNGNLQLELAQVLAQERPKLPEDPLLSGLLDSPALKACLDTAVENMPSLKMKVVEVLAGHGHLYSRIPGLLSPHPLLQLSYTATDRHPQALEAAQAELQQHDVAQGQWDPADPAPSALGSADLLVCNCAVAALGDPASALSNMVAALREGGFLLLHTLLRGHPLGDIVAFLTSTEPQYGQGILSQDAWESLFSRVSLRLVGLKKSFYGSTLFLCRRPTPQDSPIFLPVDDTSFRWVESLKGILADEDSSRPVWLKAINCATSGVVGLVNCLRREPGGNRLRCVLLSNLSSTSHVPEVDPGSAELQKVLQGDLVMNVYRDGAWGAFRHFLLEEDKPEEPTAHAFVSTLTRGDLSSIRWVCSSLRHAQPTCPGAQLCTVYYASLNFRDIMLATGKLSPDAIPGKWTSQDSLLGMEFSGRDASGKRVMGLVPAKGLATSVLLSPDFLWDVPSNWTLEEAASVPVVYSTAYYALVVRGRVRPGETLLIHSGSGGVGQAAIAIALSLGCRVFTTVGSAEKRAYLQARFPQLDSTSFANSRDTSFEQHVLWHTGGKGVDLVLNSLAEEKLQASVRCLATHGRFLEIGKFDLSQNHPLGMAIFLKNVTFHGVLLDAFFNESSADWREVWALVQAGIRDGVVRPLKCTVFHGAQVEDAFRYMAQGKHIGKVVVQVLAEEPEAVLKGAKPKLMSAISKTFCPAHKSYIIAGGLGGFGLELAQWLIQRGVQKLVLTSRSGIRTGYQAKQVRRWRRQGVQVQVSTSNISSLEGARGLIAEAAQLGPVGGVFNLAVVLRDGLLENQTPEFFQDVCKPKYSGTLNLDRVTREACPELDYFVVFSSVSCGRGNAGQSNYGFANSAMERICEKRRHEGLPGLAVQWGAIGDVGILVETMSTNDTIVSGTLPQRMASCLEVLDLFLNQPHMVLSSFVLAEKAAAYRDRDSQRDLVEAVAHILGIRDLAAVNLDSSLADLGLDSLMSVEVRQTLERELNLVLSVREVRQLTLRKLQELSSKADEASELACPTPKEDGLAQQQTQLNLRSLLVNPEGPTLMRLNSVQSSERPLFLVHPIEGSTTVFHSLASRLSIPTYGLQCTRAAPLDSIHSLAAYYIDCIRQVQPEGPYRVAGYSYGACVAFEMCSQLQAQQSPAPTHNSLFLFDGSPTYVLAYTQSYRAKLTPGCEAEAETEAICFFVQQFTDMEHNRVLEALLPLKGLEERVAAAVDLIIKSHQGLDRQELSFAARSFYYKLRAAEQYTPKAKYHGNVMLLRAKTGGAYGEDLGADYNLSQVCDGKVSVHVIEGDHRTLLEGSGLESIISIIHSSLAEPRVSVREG
aDG glyco act – alpha-DG glycosylation activation; Pro5-aDG cells, alpha-DG glycosylation AlphaScreen (IIH6); 0% Pro5, 100% B10-LARGE cell signal; activation, % at 10 µM; 360,000 compounds, 0.22% hits; AID 624168;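 active means activation of at least 8% versus controls, or a plate z-score of at least 8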;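 further: Pro5 are CHO cells carrying HIG-tagged alpha-DG that lacks glycosylation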
GC-A act – GC-A (human) enzyme activation; P16066; HEK293 GC-A cells, cGMP TR-FRET, EC30 ANP; 0% at EC30 ANP, 100% saturating ANP; activation, % at 10 µM; 370,000 compounds, 0.14% hits; in the data active means activation above about 40%
GC-B act – GC-B (human) receptor activation; P20594; activation, % at 10 µM; HEK293-GC-B cells, CNP EC30, cGMP TR-FRET; 0% at EC30 CNP, 100% saturating CNP; 370,000 compounds, 0.11% hits;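 active means activation at 10 µM reaching about 35% in either raw or pattern-adjusted values, limit read from the data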
aDG conf – alpha-DG glycosylation activation, confirmation | Pro5-aDG cells, IIH6 AlphaLISA; scaled to LARGE-overexpressing B10 cells as 100% | 600 compounds, 17% hits | activation, % at 10 µM (by protocol) | shares compounds with aDG glyco act;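 active means activation of at least 7% in one or more replicates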;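 further: cells exposed to compound for two days before detection; 0% = DMSO-treated Pro5 cells and 100% = DMSO-treated B10-LARGE cells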
The depositor's hits bear a star; . = no result shown.

SMILES	FAS TE block	aDG glyco act	GC-A act	GC-B act	aDG conf
Cc1sc2ncnc(NCC(O)c3ccccc3)c2c1C (stereo not drawn)	-0.6	2.7*	-9.7	-6.1	1.2
NS(=O)(=O)c1ccc(NC(=S)NCCc2ccccc2)cc1	0.7	1.1	0.1	-1.8	.
Cc1cccc(Nc2nc(-c3c(C)nc4ccccn34)cs2)c1	4.3	4.4*	13.8	15.6	4.0
COc1ccc(NC(=O)Cn2c(C)cc(=O)c3ccccc32)cc1	-5.6	7.8*	6.7	-1.4	-0.2
Cc1noc(/C=C/N(C)C)c1S(=O)(=O)N1CCC(C(=O)Nc2ccc(Cl)cc2)CC1	13.6	8.6*	-4.9	-2.3	1.8
COc1cc(C2CC(=O)Nc3cc(C)c(C)cc32)cc(OC)c1OC (stereo not drawn)	-8.7	0.6	0.4	1.9	.
Cc1ccccc1CSc1nnc([C@@H]2CCCN2)o1	-3.3	4.8*	-2.4	6.9	0.1
CCN(CC)C(=O)CC[C@@H]1CC[C@]2(CCCN(Cc3ccccc3)C2)O1	.	.	2.6	4.2	.
COC(=O)c1cc(-c2cc(Cl)ccc2OC)c(=O)n2c1CCC2	.	.	1.9	1.4	.
CCOC(=O)c1sc(NC(=O)c2ccc(S(=O)(=O)N3CCCCCC3)cc2)nc1-c1ccccc1	46.5	0.2	2.5	6.6	.
COCC1CCN(C(=O)c2cc(COc3ccc4ncccc4c3)on2)CC1	-3.2	6.7*	-3.2	2.8	-0.9
CCC(c1nnnn1-c1c(C)cccc1C)N1CCN(c2ccc(C(F)(F)F)cc2[N+](=O)[O-])CC1 (stereo not drawn)	28.4	7.6*	.	.	-1.3
CCOc1ccc(CCNC(=O)COC(=O)c2cc(OC)cc(OC)c2)cc1OCC	4.8	24.1*	-3.3	5.1	1.1
O=C(NCCc1ccccc1F)c1cc(COc2ccc(F)cc2F)on1	4.3	-0.1	1.6	4.4	.
COc1cc2c(C)nc3c(c(C)nn3-c3ccccc3)c2cc1OC	3.4	0.2	0.4	-7.0	.
CCCCN(C(=O)CCNC(=O)NC12CC3CC(CC(C3)C1)C2)c1c(N)n(CCC)c(=O)[nH]c1=O	-1.6	5.1*	1.3	-5.2	-0.1
c1ccc2c(N3CCCCCC3)nc(-c3ccncc3)nc2c1	8.9	7.0*	-0.1	-10.2	-0.4
O=C(CSc1nc2ccccc2c(=O)n1-c1ccccc1)N/N=C/C=C/c1ccccc1[N+](=O)[O-]	23.0	0.0	-4.5	-4.6	.
CCSc1nnc(SCC(=O)c2c(N)n(C)c(=O)n(C)c2=O)s1	-2.9	4.2*	8.4	0.2	-0.9
COCc1cc(C)nc(SCC[N+](C)(C)CC(=O)c2ccc(Br)cc2)c1C#N	38.3	-0.2	5.6	-0.5	.
CCOC(=O)c1c(NC(=O)CSc2nnc(-c3ccco3)o2)sc(C(C)=O)c1C	23.5	0.1	-1.8	-4.0	.
CN1C2=N[C@@H](c3cccc(C(F)(F)F)c3)CC(=O)N2/C(=C\c2ccccc2)[C@H]1c1ccccc1	.	.	-30.6	-29.6	.
